Records with an inconclusive call do not appear. Active and inactive are the calls of the source. The call rests on the fitted dose curve; in most records, active means well fitted cell-killing curve with a large enough effect; inconclusive means small, poorly fitted or top-dose-only effect, or effect the other way; inactive means flat fitted curve, though single readings scatter.
How the values were obtained:
Test in all cases: Primary qHTS to identify gynecologic anti-cancer compounds using libraries of approved drugs and bioactive compounds (AID 1345084); further: nearly all actives have a fitted effect of over 55% in size
[1] = tested on: CAOV3; conditions: Gynecologic cancer cell panel viability, ATPlite luminescence, 48 h; series mostly up to 57.5 µM
How it was run: (§1)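 Five-concentration response, 48 h; readout is ATP-driven luciferase luminescence.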

[2] = tested on: CASKI; conditions: Gynecologic cancer cell panel viability, ATPlite luminescence, 48 h; series mostly up to 57.5 µM
How it was run: as §1

[3] = tested on: Es-2; conditions: Gynecologic cancer cell panel viability, ATPlite luminescence, 48 h; series mostly up to 57.5 µM
How it was run: as §1

[4] = tested on: HeLa; conditions: Gynecologic cancer cell panel viability, ATPlite luminescence, 48 h; series mostly up to 57.5 µM
How it was run: as §1

[5] = tested on: Hek293T; conditions: Gynecologic cancer cell panel viability, ATPlite luminescence, 48 h, control line for the selectivity index; series mostly up to 57.5 µM
How it was run: as §1

[6] = tested on: JEG-3; conditions: Gynecologic cancer cell panel viability, ATPlite luminescence, 48 h; series mostly up to 57.5 µM
How it was run: as §1

[7] = tested on: OV90; conditions: Gynecologic cancer cell panel viability, ATPlite luminescence, 48 h; series mostly up to 57.5 µM
How it was run: as §1

[8] = tested on: PA-1; conditions: Gynecologic cancer cell panel viability, ATPlite luminescence, 48 h; series mostly up to 57.5 µM
How it was run: as §1

[9] = tested on: SKOV3; conditions: Gynecologic cancer cell panel viability, ATPlite luminescence, 48 h; series mostly up to 57.5 µM
How it was run: as §1

[10] = tested on: Tov-21-G; conditions: Gynecologic cancer cell panel viability, ATPlite luminescence, 48 h; series mostly up to 57.5 µM
How it was run: as §1

Measured: Potency

Clc1ccc(C(c2ccccc2Cl)C(Cl)Cl)cc1 (stereo not given)
inactive: all assays above

CC(COc1ccccc1)N(CCCl)Cc1ccccc1 (stereo not given)
inactive: all assays above

Nc1nc2c(ncn2COC(CO)CO)c(=O)[nH]1
inactive: all assays above

NCCCCCC(=O)O
inactive: all assays above

Cn1c(=O)c2[nH]cnc2n(C)c1=O
inactive: all assays above

NC(=O)OCC(COC(N)=O)c1ccccc1
inactive: all assays above

COc1ccc2[nH]cc(CCNC(C)=O)c2c1
inactive: all assays above

CN(C)CCOC(c1ccccc1)c1ccccc1
inactive: all assays above

CCOC(=O)c1ncn2c1CN(C)C(=O)c1cc(F)ccc1-2
inactive: all assays above

Cc1cn([C@H]2C=C[C@@H](CO)O2)c(=O)[nH]c1=O
inactive: all assays above

NCCS(=O)(=O)O
inactive: all assays above

CCc1cccc2c3c([nH]c12)C(CC)(CC(=O)O)OCC3 (stereo not given)
inactive: all assays above

Cc1ccc(C(=O)Nc2ccc(S(=O)(=O)O)c3cc(S(=O)(=O)O)cc(S(=O)(=O)O)c23)cc1NC(=O)c1cccc(NC(=O)Nc2cccc(C(=O)Nc3cc(C(=O)Nc4ccc(S(=O)(=O)O)c5cc(S(=O)(=O)O)cc(S(=O)(=O)O)c45)ccc3C)c2)c1
inactive: all assays above

Cc1cc(C(C)(C)C)c(O)c(C)c1CC1=NCCN1
inactive: all assays above

NC(=O)NO
inactive: all assays above

C[C@@H]1CC(=O)NN=C1c1ccc(NN=C(C#N)C#N)cc1
inactive: all assays above

CC[N+](CC)(CC)CCOc1cccc(OCC[N+](CC)(CC)CC)c1OCC[N+](CC)(CC)CC
inactive: all assays above

Cn1cnc2c1c(=O)[nH]c(=O)n2C
inactive: all assays above

Clc1ccc2c(c1)C(N1CCNCC1)=Nc1ccccc1O2
inactive: all assays above

NC12CC3CC(CC(C3)C1)C2
inactive: all assays above

CC(C)NCC(O)COc1ccc(CCOCC2CC2)cc1 (stereo not given)
inactive: all assays above

NCCc1cnc[nH]1
inactive: all assays above

O=C(c1ccc(F)cc1)C1CCN(CCn2c(=O)[nH]c3ccccc3c2=O)CC1
inactive: all assays above

Clc1ccc2nsnc2c1NC1=NCCN1
inactive: all assays above

COc1ccccc1OCC(O)CN1CCN(CC(=O)Nc2c(C)cccc2C)CC1 (stereo not given)
inactive: all assays above

CN1CCC(=C2c3ccccc3CC(=O)c3sccc32)CC1
inactive: all assays above

Nc1nnc(-c2cccc(Cl)c2Cl)c(N)n1
inactive: all assays above

COc1nc(C)nc(Cl)c1NC1=NCCN1
inactive: all assays above

CS(=O)(=O)Nc1ccc([N+](=O)[O-])cc1Oc1ccccc1
inactive: all assays above

Cc1ccc(-c2cc(C(F)(F)F)nn2-c2ccc(S(N)(=O)=O)cc2)cc1
inactive: all assays above

NS(=O)(=O)c1cc2c(cc1Cl)NCNS2(=O)=O
inactive: all assays above

Nc1ccn([C@H]2CC[C@@H](CO)O2)c(=O)n1
inactive: all assays above

CCOC(=O)Nc1ccc(NCc2ccc(F)cc2)nc1N
inactive: all assays above

CCC1(C)CC(=O)NC1=O (stereo not given)
not listed: [7]
inactive: all other assays above

CCN1CCCC1CNC(=O)c1cc(S(=O)(=O)CC)c(N)cc1OC (stereo not given)
not listed: [9]
inactive: all other assays above

O=C(c1ccc(OCCN2CCCCC2)cc1)c1c(-c2ccc(O)cc2)sc2cc(O)ccc12
not listed: [8] | [9]
inactive: all other assays above

CC(C(=O)O)c1cccc(C(=O)c2ccccc2)c1 (stereo not given)
not listed: [9]
inactive: all other assays above

CN1C(C(=O)Nc2ccccn2)=C(O)c2ccccc2S1(=O)=O
not listed: [9]
inactive: all other assays above

CCOC(=O)C(C)(C)Oc1ccc(Cl)cc1
inactive: all assays above

CC(CCc1ccc(O)cc1)NCCc1ccc(O)c(O)c1 (stereo not given)
not listed: [8] | [9]
inactive: all other assays above

COc1ccc(CCN(C)CCCC(C#N)(c2ccc(OC)c(OC)c2)C(C)C)cc1OC (stereo not given)
not listed: [7]
inactive: all other assays above

CN(C)C(=N)N=C(N)N
inactive: all assays above

Cc1ccccc1N1C(=O)c2cc(S(N)(=O)=O)c(Cl)cc2NC1C (stereo not given)
not listed: [7]
inactive: all other assays above

From PubChem BioAssay (NCATS)
